Measurements published in PubChem BioAssay AID1030 (National Center for Advancing Translational Sciences (NCATS), 2008).
Out of some 220,000 compounds screened, about 16,000 (7.3%) were called active. Inconclusive results (about 25%) are left out. The entries come from a sample that favours actives as a whole. Values without a mark were called inactive. The call rests on the fitted dose curve; in most records, active means well fitted inhibition curve with a large enough effect (not every such curve was filed as active); inconclusive means small, poorly fitted or top-dose-only effect, or another doubt; inactive means no such curve, though single readings can be large or run the other way.

biological target: Aldehyde dehydrogenase 1A1 (Homo sapiens) (UniProt P00352); assay: qHTS Assay for Inhibitors of Aldehyde Dehydrogenase 1 (ALDH1A1); conditions: Purified ALDH1A1, NADH fluorescence, propionaldehyde substrate; series mostly up to 75.3 µM; activity, negative = inhibition: at the top concentration;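 on activity, negative = inhibition: plate controls were no enzyme wells and a reference inhibitor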
Sequence (P00352 whole entry, looked up): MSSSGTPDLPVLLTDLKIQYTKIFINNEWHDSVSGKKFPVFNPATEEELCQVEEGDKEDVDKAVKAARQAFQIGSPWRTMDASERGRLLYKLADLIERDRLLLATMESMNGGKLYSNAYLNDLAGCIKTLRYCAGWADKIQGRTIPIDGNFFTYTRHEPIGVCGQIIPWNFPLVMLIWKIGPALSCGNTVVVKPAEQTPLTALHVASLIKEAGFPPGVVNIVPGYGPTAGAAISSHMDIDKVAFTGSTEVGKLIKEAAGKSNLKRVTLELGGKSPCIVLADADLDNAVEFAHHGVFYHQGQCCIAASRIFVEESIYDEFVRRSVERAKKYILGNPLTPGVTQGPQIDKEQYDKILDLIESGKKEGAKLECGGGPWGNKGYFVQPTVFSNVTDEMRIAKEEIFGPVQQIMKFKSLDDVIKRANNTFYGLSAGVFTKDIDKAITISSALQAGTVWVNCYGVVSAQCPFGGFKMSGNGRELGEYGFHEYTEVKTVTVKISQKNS
Potency means the concentration at half of the fitted maximal effect.

Row | SMILES | activity, negative = inhibition | Potency
1 | CN(C)CCOc1ccc(Cl)cc1C(C)(C)C | -3.7% | 
2 | Cc1ccc(NC(=S)N(CCN2CCCCC2)Cc2ccco2)cc1C | -9.28% | 
3 | COc1ccc(OC)c(NC(=O)CN(Cc2ccc(Cl)cc2)S(C)(=O)=O)c1 | -11.2% | 
4 | COCCNC(=O)/C(C#N)=C/c1cccc(OCc2ccccc2)c1 | -8.15% | 
5 | O=C(NCCCN1CCOCC1)c1ccccc1NS(=O)(=O)c1ccc(Br)cc1 | 6.72% | 
6 | CCN(CC)CCCNC(=O)Cn1cnc2sc(C)c(S(=O)(=O)N3CCN(c4ncccn4)CC3)c2c1=O | 9.98% | 
7 | Cc1onc(-c2c(Cl)cccc2Cl)c1C(=O)c1c[nH]c(C(=O)NC2CC2)c1 | 2.22% | 
8 | CCCCn1c(=O)c(C(C)=O)c(O)c2ccccc21 | 3.26% | 
9 | Cc1ccsc1/C=C1\SC(N2CCOCC2)=NC1=O |  | 14.1 µM (active)
10 | OCCC1CN(Cc2cnc(-c3ccccc3)s2)CCN1CCc1ccccc1 (stereo not given) | -7.11% | 
11 | CC(C)CN1CCNC(=O)C1CC(=O)N(C)CC1CCOCC1 (stereo not given) | -15.6% | 
12 | CC(=O)c1c(C)[nH]c(C(=O)OCC(=O)NCCC(C)C)c1C | -2.21% | 
13 | COc1cc(C(=O)N(Cc2ccc(N(C)C)cc2)C2CCS(=O)(=O)C2)cc(OC)c1OC (stereo not given) | -4.2% | 
14 | COCC(=O)Nc1ccc(Br)cc1 | 5.23% | 
15 | CCOc1ccc(N2C(=O)Nc3ccccc3C2(O)C(=O)NCc2ccco2)cc1 (stereo not given) | -5.74% | 
16 | COc1ccc(C(C[N+](=O)[O-])n2nc(C)cc2C)cc1 (stereo not given) |  | 10 µM (active)
17 | Cc1nc([N+](=O)[O-])nn1C12CC3CC(CC(Br)(C3)C1)C2 |  | 8.91 µM (active)
18 | C/C(N)=C(/C#N)C(=O)COC(=O)c1cc(-c2ccccc2)nc2ccc(Br)cc12 | 3.96% | 
19 | COc1ccc(CCNC(=O)COC(=O)Cc2cc(OC)c(OC)c(OC)c2)cc1 | -0.172% | 
20 | CCOC(=O)c1[nH]c2c(c1-c1ccccc1)C(=O)CC(c1ccc(Cl)cc1)C2 (stereo not given) | 8.72% | 
21 | O=C(CN1CCN(Cc2ccc(F)cc2Cl)C1=O)NCc1cccs1 | 3.4% | 
22 | CN(CC(=O)NCCc1ccccn1)S(=O)(=O)c1ccc(Cl)cc1 | -1.89% | 
23 | CCCCC(=O)Nc1nc(C)c(-c2csc(Nc3ccc(Cl)cc3)n2)s1 |  | 11.2 µM (active)
24 | CC(=O)c1c(C)[nH]c(C(=O)NCc2ccc(C)cc2)c1C | -5.82% | 
25 | CCC1C/C(=C/c2cccs2)C(=O)/C(=C/c2cccs2)C1 (stereo not given) | -1.08% | 
26 | C/C=N/NC(=O)CCCC(=O)N/N=C/C | -8.73% | 
27 | C=CCn1c(-c2ccc3[nH]c(C)c(C)c3c2)n[nH]c1=S |  | 12.6 µM (active)
28 | C/C(=N/NC(=O)CSc1ccccn1)c1ccc([N+](=O)[O-])cc1 |  | 20 µM (active)
29 | Cc1ccc(NC(=O)C(=O)NCC2CCN(C(=O)c3cccc([N+](=O)[O-])c3)CC2)cc1 | 1.36% | 
30 | C=C(C)c1cccc(C(C)(C)NC(=O)NCCN(CC)CC)c1 | 7.9% | 
